Reference: PubChem BioAssay (EPA / NIEHS)
Records with an inconclusive call do not appear. Calls of active or inactive are those of the source. Rule for the calls, unless noted: active = hit-call score of the fitted dose curve at least 0.9, where 1 is the maximum; inactive = score below 0.9.

Legend:
[1] = CCTE_Mundy_HCI_Cortical_NOG_NeuriteLength: CCTE's Neurite Outgrowth Assay in rat cortical cells for Neurite Length, Mundy Lab (AID 2284213)
Outline: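 Neurite length was read by high-content imaging of βIII-tubulin-labelled neurites in rat primary cortical cultures. Activity was fitted relative to DMSO.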

[2] = CCTE_Mundy_HCI_Cortical_Synap_Neur_Matur_NeuriteLength: CCTE's Synaptogenesis and Neurite Maturation Assay in rat cortical cells for Neurite Length, Mundy Lab (AID 2284214)
Outline: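 Rat primary cortical cultures, AraC added DIV 5, dosed DIV 7 through DIV 12 […]. Fixed, MAP2/synaptophysin immunostained with Hoechst; neurite length by high-content imaging, fitted in positive direction versus DMSO.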

[3] = CCTE_Mundy_HCI_Cortical_Synap_Neur_Matur_NeuriteSpotCountPerNeuron: CCTE's Synaptogenesis and Neurite Maturation Assay in rat cortical cells for Neurite Spot Count per Neuron Count, Mundy Lab (AID 2284215)
Outline: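 Rat primary cortical cells received AraC at DIV 5, then chemicals with a media change at DIV 7, and were fixed at DIV 12. Synaptophysin puncta on MAP2-stained neurites per neuron were counted by high-content imaging, fitted relative to DMSO.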

[4] = CCTE_Mundy_HCI_Cortical_Synap_Neur_Matur_SynapseCount: CCTE's Synaptogenesis and Neurite Maturation Assay in rat cortical cells for Synapse Count, Mundy Lab (AID 2284218)
Outline: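 Rat primary cortical cultures, AraC at DIV 5, chemical dosing DIV 7 to DIV 12 (288.33 h). Fixed cells stained for MAP2, synaptophysin and Hoechst; synapses per neuron counted by high-content imaging, loss of signal versus DMSO.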

[5] = CCTE_Mundy_HCI_Cortical_Synap_Neur_Matur_NeuriteCount: CCTE's Synaptogenesis and Neurite Maturation Assay in rat cortical cells for Neurite Count, Mundy Lab (AID 2284222);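 note: exposure from day 7 to day 12 in vitro with readout at day 12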
Outline: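 Rat primary cortical cells; AraC added at DIV 5, chemicals dosed with media change at DIV 7 through DIV 12. MAP2/synaptophysin/Hoechst immunostaining, high-content imaging of neurite number; fitted relative to DMSO.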

[6] = CCTE_Mundy_HCI_Cortical_Synap_Neur_Matur_CellBodySpotCount: CCTE's Synaptogenesis and Neurite Maturation Assay in rat cortical cells for Cell Body Spot Count, Mundy Lab (AID 2284223)
Outline: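 Rat primary cortical cultures received AraC at DIV 5 to arrest glia, were dosed with chemical at DIV 7 with media change, and were fixed at DIV 12 (288.33 h). Synaptophysin puncta on MAP2-positive cell bodies per neuron were counted by high-content imaging versus DMSO.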

[7] = CCTE_Mundy_HCI_hNP1_Pro_ResponderAvgInten: CCTE's Proliferation Assay in human neuroprogenitor cells, Mundy Lab (AID 2284224; active = hit-call score of the fitted dose curve at least 0.9, where 1 is the maximum;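 note: human neural progenitor cells hNP1 derived from WA09 embryonic stem cells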)
Outline: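 Proliferation read as average intensity of BrdU-positive cells, imaged at 26.25 h post-dosing: chemical exposure started after 40–44 h culture, BrdU during final 4 h, paraformaldehyde fixation. Positive-direction fit relative to DMSO.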

[8] = CCTE_Mundy_HCI_Cortical_NOG_NeuronCount: CCTE's Neurite Outgrowth Assay in rat cortical cells for Neuron Count, Mundy Lab (AID 2284236; active = hit-call score of the fitted dose curve at least 0.9, where 1 is the maximum;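 note: neurons counted by imaging betaIII-tubulin and Hoechst stained cortical cells; cells exposed to compound for about 48 hours before fixation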)
Outline: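 Read-out: neuron number by high-content imaging of betaIII-tubulin (Alexa Fluor-488) and Hoechst-labelled rat primary cortical cells.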

[9] = CCTE_Mundy_HCI_Cortical_NOG_BPCount: CCTE's Neurite Outgrowth Assay in rat cortical cells for Branch Point Count, Mundy Lab (AID 2284237)
Outline: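 Measured 50.33 h after dosing, this morphology endpoint uses rat primary cortical cultures labelled for betaIII-tubulin. Branch points are quantified by high-content imaging, with DMSO as negative control and baseline.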

[10] = CCTE_Mundy_HCI_hNP1_Casp3_7: CCTE's Caspase-Glo 3/7 Assay in human neuroprogenitor cells for Apoptosis, Mundy Lab (AID 2284240)
Outline: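 Luminescent caspase-3/7 readout, 26.5 h post-dose, in human neural progenitor cells from WA09 embryonic stem cells. Cells grew 40–44 h at 37 °C, 5% CO2 before chemical addition. Activity analysed as signal increase over DMSO baseline.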

[11] = CCTE_Mundy_HCI_hNP1_CellTiter: CCTE's Cell Titer-Glo 2 Assay in human neuroprogenitor cells for Viability, Mundy Lab (AID 2284241; active = hit-call score of the fitted dose curve at least 0.9, where 1 is the maximum)
Outline: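 Viability read as luminescent ATP content (CellTiter-Glo, 30 min room temperature) twenty-four hours after dosing, relative to DMSO. Cells: WA09-derived hNP1 neuroprogenitors on poly-L-ornithine/laminin, plated 40 to 44 hours before chemical.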

[12] = CCTE_Mundy_HCI_Cortical_Synap_Neur_Matur_NeuronCount: CCTE's Synaptogenesis and Neurite Maturation Assay in rat cortical cells for Neuron Count, Mundy Lab (AID 2284242; active = hit-call score of the fitted dose curve at least 0.9, where 1 is the maximum)
Outline: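 Rat primary cortical cells, AraC added at DIV 5, dosed with media change from DIV 7 to DIV 12. Fixed, Hoechst-stained and immunolabelled for MAP2 and synaptophysin; neuron number counted by high-content imaging, loss fitted versus DMSO.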

[13] = IUF_NPC2c_oligodendrocyte_migration_120hr: Leibniz Research Institute for Environmental Medicine (IUF) 120-hour Neural Progenitor Cell Migration Assay for Oligodendrocyte Migration (NPC2c) (AID 2284297);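 note: O4-positive oligodendrocyte migration distance divided by radial glia migration distance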
Outline: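 Human fetal cortex-derived neural progenitor spheres (0.3 mm) were plated on poly-D-lysine/laminin in N2 differentiation medium and exposed to 7 concentrations for 120 h, with half-medium renewal at day 3. Oligodendrocyte migration distance was normalized to radial glia migration, relative to DMSO.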

[14] = IUF_NPC2a_radial_glia_migration_120hr: Leibniz Research Institute for Environmental Medicine (IUF) 120-hour Neural Progenitor Cell Migration Assay for Radial Glia Migration (NPC2a) (AID 2284298)
Outline: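 Single 0.3 mm primary human fetal-cortex (GW 16-19) NPC spheres were plated on poly-D-lysine/laminin in N2 differentiation medium and exposed from day 0 for 120 h, half-medium refreshed day 3. Migration distance came from Hoechst nuclei-density imaging, relative to DMSO.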

[15] = IUF_NPC2a_radial_glia_migration_72hr: Leibniz Research Institute for Environmental Medicine (IUF) 72-hour Neural Progenitor Cell Migration Assay for Radial Glia Migration (NPC2a) (AID 2284299)
Outline: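 Human fetal neural progenitor spheres (0.3 mm) plated on poly-D-lysine/laminin in N2 differentiation medium and exposed from day 0 at 7 concentrations; radial glia migration distance from sphere edge measured at 72 h on brightfield images, mean of four directions, vs DMSO.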

[16] = IUF_NPC2b_neuronal_migration_120hr: Leibniz Research Institute for Environmental Medicine (IUF) 120-hour Neural Progenitor Cell Migration Assay for Neuron Migration (NPC2b) (AID 2284300)
Outline: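 Primary human fetal cortex neural progenitor spheres (0.3 mm) plated on poly-D-lysine/laminin in N2 differentiation medium, exposed 120 h with half-medium refresh at day 3. TUBB3-stained neuron distance from sphere core, normalized to radial glia migration, versus DMSO.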

[17] = IUF_NPC3_neuronal_differentiation_120hr: Leibniz Research Institute for Environmental Medicine (IUF) 120-hour Neuronal Differentiation Assay (NPC3) (AID 2284301)
Outline: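 Human fetal (GW 16-19) neural progenitor spheres (0.3 mm) plated on poly-D-lysine/laminin in N2 differentiation medium, exposed 120 h at 37C with half-medium renewal day 3; 7 concentrations. TUBB3+ cells as % of Hoechst nuclei, CNN-identified; DMSO baseline.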

[18] = IUF_NPC4_neurite_length_120hr: Leibniz Research Institute for Environmental Medicine (IUF) 120-hour Neuronal Morphology Assay for Neurite Length (NPC4) (AID 2284302)
Outline: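 Human fetal neural progenitor spheres (0.3 mm) plated on poly-D-lysine/laminin in N2 differentiation medium, exposed from day 0 for 120 h with half-medium refresh at day 3, 37C. Mean neurite length (um) of TUBB3-positive neurons from skeletonized immunostaining images; DMSO ≤0.1%.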

[19] = IUF_NPC4_neurite_area_120hr: Leibniz Research Institute for Environmental Medicine (IUF) 120-hour Neuronal Morphology Assay for Neurite Area (NPC4) (AID 2284305; active = hit-call score of the fitted dose curve at least 0.9, where 1 is the maximum)
Outline: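 Human fetal neural progenitor spheres (0.3 mm) plated on poly-D-lysine/laminin in N2 differentiation medium, exposed 120 h (7 concentrations, DMSO ≤0.1%, half-medium refresh day 3). Fixed, TUBB3 immunostained; mean neurite area per neuron by Omnisphero skeletonization.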

[20] = IUF_NPC2-5_cytotoxicity_72hr: Cytotoxicity Assessment at 72 hours in the Leibniz Research Institute for Environmental Medicine (IUF) Neural Progenitor Cell Migration and Differentiation Assay for Cytotoxicity (NPC2-5) (AID 2284306; active = hit-call score of the fitted dose curve at least 0.9, where 1 is the maximum;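 note: LDH release into supernatant measured by resorufin fluorescence marking membrane damage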)
Outline: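 Human fetal primary neural progenitor spheres (0.3 mm) plated on poly-D-lysine/laminin in N2 differentiation medium, exposed from day 0 at 37C. LDH-dependent resazurin-to-resorufin fluorescence in supernatant at 72 h; 7 concentrations, DMSO at most 0.1%.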

[21] = IUF_NPC2-5_cytotoxicity_120hr: Cytotoxicity Assessment at 120 hours in the Leibniz Research Institute for Environmental Medicine (IUF) Neural Progenitor Cell Migration and Differentiation Assay (NPC2-5) (AID 2284307; active = hit-call score of the fitted dose curve at least 0.9, where 1 is the maximum)
Outline: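 Human fetal neural progenitor spheres (0.3 mm, GW 16-19 cortex) were plated on poly-D-lysine/laminin in N2 differentiation medium and exposed for 120 h, with half-medium refresh at day 3. LDH release into supernatant was read by resorufin fluorescence.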

[22] = IUF_NPC2-5_cell_number_120hr: Cell Number Assessment at 120 hours in the Leibniz Research Institute for Environmental Medicine (IUF) Neural Progenitor Cell Migration and Differentiation Assay (NPC2-5) (AID 2284308);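 note: count of Hoechst-stained nuclei in migration zone around plated human neural progenitor spheres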
Outline: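 Primary human fetal neural progenitor spheres (GW 16-19, 0.3 mm) plated on poly-D-lysine/laminin in N2 differentiation medium, exposed from day 0 for 120 h with half-medium refresh at day 3; Hoechst-positive nuclei counted in migration area versus DMSO control.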

[23] = IUF_NPC1_cytotoxicity_72hr: Cytotoxicity Assessment at 72 hours in the Leibniz Research Institute for Environmental Medicine (IUF) Neural Progenitor Cell Proliferation Assay (NPC1) (AID 2284332; active = hit-call score of the fitted dose curve at least 0.9, where 1 is the maximum;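 note: rising LDH signal means more cytotoxicity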)
Outline: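 Human fetal neural progenitor spheres (0.3 mm) in EGF/FGF proliferation medium, 37C, exposed 72 h without renewal. LDH release in supernatant read by resorufin fluorescence; gain of signal scored relative to dynamic range.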

[24] = CCTE_Mundy_HCI_iCellGluta_NOG_NeuronCount: CCTE's Neurite Outgrowth Assay in iCellGluta cells for Neuron Count, Mundy Lab (AID 2284340; active = hit-call score of the fitted dose curve at least 0.9, where 1 is the maximum;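 note: cells fixed about 48 h after compound addition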)
Outline: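 Neuron count read by automated high-content imaging of Hoechst 33342 and betaIII-tubulin/Alexa Fluor-488 labelling in human iPSC glutamatergic neurons. Activity fitted relative to DMSO.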

[25] = CCTE_Mundy_HCI_iCellGluta_NOG_NeuriteCount: CCTE's Neurite Outgrowth Assay in iCellGluta cells for Neurite Count, Mundy Lab (AID 2284342; active = hit-call score of the fitted dose curve at least 0.9, where 1 is the maximum;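 note: chemical exposure about 48 hours starting 2 hours after plating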)

Measured: outcome

CC(C)O
inactive: [1] | [2] | [3] | [4] | [5] | [6] | [7] | [8] | [9] | [10] | [11] | [12] | [13] | [14] | [15] | [16] | [17] | [18] | [19] | [20] | [21] | [22] | [23] | [24] | [25]
